Screening results as filed in PubChem.
DUSP3 inh – inhibitors of human VHR1 phosphatase (DUSP3); P51452; recombinant VHR phosphatase, pNPP absorbance; inhibition, % at 13.3 µM; 290,000 compounds, 0.52% hits; in the data active = inhibition above about 50%
Target sequence (P51452 whole entry, looked up): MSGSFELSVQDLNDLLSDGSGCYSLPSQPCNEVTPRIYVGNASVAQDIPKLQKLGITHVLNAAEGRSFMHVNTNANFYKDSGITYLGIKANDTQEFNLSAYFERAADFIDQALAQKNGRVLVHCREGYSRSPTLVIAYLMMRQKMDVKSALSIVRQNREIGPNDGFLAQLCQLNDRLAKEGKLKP
Vc quorum ag – quorum light induction in luxS cqsA deficient V. cholerae; V. cholerae BH1578 lux reporter, luminescence, 6 h; activation, % at 18.7 µM; 350,000 compounds, 0.16% hits; AID 588436; in the data active = activation mostly above about 9.7%, no sharp cut-off
TcdB GH inh – inhibitors of Clostridioides difficile toxin B glycohydrolase; TcdB glycohydrolase enzymatic assay, plate reader; P18177; inhibition, % at 9.99 µM; 350,000 compounds, 0.24% hits; AID 652162; in the data active = inhibition above about 10%
CCHF vOTU inh-1 – CCHFV vOTU protease inhibition; inhibition, % at 11.5 µM; Pep-AMC fluorescence; 370,000 compounds, 0.55% hits; AID 651958; also: 0% = vehicle wells with enzyme and 100% = no enzyme wells
PriA SSB inh – inhibitors of Klebsiella pneumoniae PriA binding to SSB C-terminal tail | AlphaScreen SSBct-PriA binding, biotinylated peptide | AID 1272365 | inhibition, % at 33 µM | 430,000 compounds, 0.6% hits; in the data active = inhibition mostly above about 37%, no sharp cut-off; inactive = mostly below about 20%;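 also: plate controls were negative control peptide for no effect and reference peptide for full effect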
SARS 3CLpro inh – SARS-CoV 3CLpro protease inhibition | recombinant SARS-CoV 3CLpro, quenched FRET peptide cleavage | inhibition, % at 6 µM | 290,000 compounds, 0.14% hits | AID 1706; in the data active = inhibition above about 12%
CCHF vOTU inh-2 – CCHFV vOTU protease inhibition, confirmation | inhibition, % at 11.5 µM | Recombinant CCHFV vOTU, Pep-AMC fluorescence | 1,900 compounds, 17% hits | AID 686976 | shares compounds with CCHF vOTU inh-1
* marks the source's active call; other numbers are inactive results; i = inactive; · = not tested or not shown. Sampled rows, rich in hits. Any-hit rate of the full collection: about 1.3%. Rule as the data show it, unless noted: active = inhibition above about 30%; inactive = the rest.

SMILES	DUSP3 inh	Vc quorum ag	TcdB GH inh	CCHF vOTU inh-1	PriA SSB inh	SARS 3CLpro inh	CCHF vOTU inh-2
CNCc1ccccc1Sc1cccc(O)c1	-2	i	·	15	3	3	·
Cc1cccc(NS(=O)(=O)c2ccc3[nH]c(=O)cc(C(=O)OC(C)C(=O)Nc4ccc([N+](=O)[O-])cc4)c3c2)c1 (stereo unspecified)	6	i	0	34*	6	3	-10
CCN1CCN(C2=C(NS(=O)(=O)c3ccccc3)C(=O)c3ccccc3C2=O)CC1	21	0	2	46*	5	3	15
CCOc1ccc(S(=O)(=O)NCCNC(=O)c2ccc(NC(C)=O)cc2)cc1	·	·	·	·	-9	·	·
Cc1cc[n+](-c2[nH]c(=O)sc2/C=N/N=C(\[O-])c2ccncc2)cc1	22	7	1	31*	·	-3	-18
CN(/N=C/C=C/c1ccccc1)c1cc(=O)n(C)c(=O)[nH]1	8	-1	0	32*	·	-3	15
COc1cc(CNc2ccc(C(=O)O)cc2)cc(Br)c1OCC(=O)NC(C)(C)C	2	3	·	-11	-6	1	·
CCOC(=O)CCC(=O)N1CCN(CCn2nc(C)cc2C)CC1	·	·	·	·	-1	·	·
COc1ccc(CC(=O)N(Cc2ccsc2)Cc2ccco2)cc1OC	·	·	·	·	-8	·	·
Cc1nn(C2CCS(=O)(=O)C2)c2nc(-c3ccco3)cc(C(=O)NCCCn3ccnc3)c12 (stereo unspecified)	·	·	·	·	-3	·	·
O=c1[nH]c(=S)n(CCC2=CCCCC2)c(O)c1C=NN1CCOCC1	·	·	·	·	7	·	·
O=C(c1cccnc1)N1CCc2ccccc21	-9	-1	·	8	-7	-3	·
CCOC(=O)c1sc(NC(=O)Nc2cccc(Cl)c2)cc1C	11	0	2	30*	3	-1	0
O=C(c1ccco1)[C@@H]1[C@@H]2C(=O)N(c3ccc(Br)cc3)C(=O)[C@@H]2C2c3ccccc3C=CN21 (stereo partly specified)	22	i	·	93*	12	-1	84*
CNCCCOc1ccc(C)cc1Br	39	3	·	30*	-4	3	-14
CCO[C@H]1OC(C(=O)Nc2ccccc2)=C[C@@H](c2ccc(C(F)(F)F)cc2)[C@@H]1CCCO	-2	i	-1	32*	-3	4	7
NS(=O)(=O)c1ccc(N=Nc2ccc(=O)[nH]c2O)cc1	40	-2	-2	32*	25	-1	20
CCc1nnc(NS(=O)(=O)c2ccc(Nc3ccc([N+](=O)[O-])c4nonc34)cc2)s1	22	0	1	31*	18	6	6
COc1ccccc1N1CCN(C(=O)/C=C/c2cccs2)CC1	-4	-1	·	-17	-14	6	·
COc1ccccc1Nc1nn2c(=O)c3cc(Cl)ccc3nc2s1	·	·	·	·	-10	·	·
O=C(Nc1sc2c(c1C(=O)NCCCO)CCCC2)c1ccccc1	5	0	1	1	5	0	·
CCOC(=O)C(/C=C(\C#N)C(=O)OCC)=C(/N)N1CCN(c2ccccc2)CC1	18	·	·	33*	·	-1	8
COCC(=O)NCC1CCN(c2ncccc2C#N)CC1	·	·	·	·	-7	·	·
Cc1cc(Cl)c(C)c(S(=O)(=O)Oc2ccccc2NC(=O)CCC(=O)O)c1Cl	·	1	1	33*	1	·	-6
COC(=O)c1ccsc1NC(=O)c1ccc(S(=O)(=O)N(C)C2CCCCC2)cc1	·	·	·	·	6	·	·
SMILES	DUSP3 inh	Vc quorum ag	TcdB GH inh	CCHF vOTU inh-1	PriA SSB inh	SARS 3CLpro inh	CCHF vOTU inh-2
CCOc1ccc(CCNC(=O)c2ccc(Cl)c(S(=O)(=O)N3CCOCC3)c2)cc1OCC	·	-1	0	42*	-1	·	1
C/C(=N\NC(=S)NC1CCCCC1)c1ccc(OC(F)F)cc1OC(F)F	13	i	1	33*	·	-8	-6
O=C(Nc1scc(-c2ccc(F)cc2)c1C(=O)O)c1ccco1	8	0	·	31*	0	7	-6
Nc1ccc2nc(-c3ccc(-c4nc5ccc(N)cc5[nH]4)cc3)[nH]c2c1	-41	·	3	36*	-14	-17	-9
Cc1ccc2nc(C(C)(C)C)c(Cc3ccccc3C(F)(F)F)n2c1	·	·	2	30*	·	·	17
CSc1nc(N2CCOCC2)c2cnn(CCNC(=O)c3ccccc3F)c2n1	·	·	·	·	7	·	·
COc1cccc(C2=NOC(C(=O)Nc3cc(C)nn3-c3ccccc3)C2)c1OC (stereo unspecified)	34	0	0	-4	-1	-3	·
CCc1ccc(-n2ncc(C(=O)N3CCN(C(=O)c4ccco4)CC3)c2-n2cccc2)cc1	·	·	·	·	-25	·	·
O=C(Cc1ccc(-c2ccccc2)cc1)Nc1ccc2c(c1)CN(C(=O)c1ccco1)CC2	·	·	·	·	23	·	·
COc1ccc(Br)c(C(=O)NCCn2nc(C)cc2C)c1	·	·	·	·	-12	·	·
COCCCNC(=O)c1cc2cc(Br)ccc2oc1=O	-4	0	-1	-5	-4	2	·
CCCCCC(=O)N1C[C@@H](n2cc(-c3ccc(F)cc3)nn2)[C@H](O)C[C@@H]1c1ccc(Cl)cc1	·	0	0	34*	·	·	5
O=C(Nc1cc(Cl)cc(Cl)c1)c1ccno1	14	-1	2	-1	-11	-2	·
Cc1ccc(S(=O)(=O)Nc2nc3ccc(N)cc3s2)cc1	47	-1	0	16	3	0	·
CCC(=O)NC(c1cccs1)c1cc([N+](=O)[O-])c2cccnc2c1O (stereo unspecified)	-2	96*	0	38*	75	-2	33*
Cc1ccc(S(=O)(=O)NCCOc2cc(C)ccc2C)cc1	-5	0	1	30*	-29	1	-9
COCCOc1ccc(C(F)(F)F)cc1NC(=O)CN1C(=O)NC(C)(c2ccc3c(c2)OCO3)C1=O (stereo unspecified)	·	i	-5	31*	-9	·	-20
CC1=NN(c2ccccc2)C(=O)/C1=C/c1cccc(C)c1	4	-1	0	76*	6	3	-18
CCOc1ccccc1NC(=O)NC1CCN(c2nccs2)CC1	·	·	·	·	18	·	·
COc1ccccc1N1CCN(c2ccc(S(=O)(=O)N3CCN(C)CC3)cn2)CC1	·	i	2	33*	-7	·	-12
O=C(CSc1ccc(F)cc1)NCCn1ccc(-c2ccsc2)n1	·	·	·	·	12	·	·
CCc1nnc(NS(=O)(=O)c2ccc(NC(=O)c3ccc([N+](=O)[O-])s3)cc2)s1	·	0	0	35*	·	·	12
